The source of these data is PubChem BioAssay AID434959 (Broad Institute, 2010).

The whole screen tested about 30,000 compounds, of which about 110 (0.37%) were called active. The full list was thinned out, with actives kept by preference. Values without a mark were called inactive.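 The calls were made as follows: active = delta delta Cp rounded down to an integer at or above 3, about 3 SD of DMSO wells; inactive = the rest.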

The experiment in a line: inhibitors of YB-1 gene expression, primary screen, cell-based, fluorescence (AID 434959).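 Also: higher means less YB-1 transcript or more CDIP transcript relative to DMSO.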 As to conditions: U2OS, qRT-PCR YB-1 vs CDIP delta delta Cp, 16 h; hits give high values; zero = DMSO, each unit about twofold. In general terms: Real-time PCR tracks product formation cycle by cycle.
For the compound `O=C(N/N=C/c1ccc(Oc2ccccc2)cc1)c1ccccn1`, the delta Cp (YB-1 minus CDIP) is -0.417.

As for `O=C(CCCCCCC(=O)Nc1ccccc1O)N/N=C/c1ccc(C(F)(F)F)cc1`, the delta Cp (YB-1 minus CDIP) is -0.34.

With `COc1ccc(-c2cnc3c(c2)C(=O)N([C@H](C)CO)C[C@H](C)[C@H](CN(C)S(=O)(=O)c2ccccc2)O3)cc1`, the delta Cp (YB-1 minus CDIP) was 0.828.

As for `COc1cc(CCC(=O)O)oc(=O)c1`, the delta Cp (YB-1 minus CDIP) was 0.941. The same measure for `Cc1ccc(S(=O)(=O)Nc2ccc3c(c2)C(=O)N([C@@H](C)CO)C[C@@H](C)[C@H](CN(C)CC2CC2)O3)cc1`: -0.0524; for `C[C@@H]1CN([C@H](C)CO)C(=O)c2cccc(NC(=O)Nc3ccc4c(c3)OCO4)c2O[C@@H]1CN(C)Cc1ccccc1`: -0.407. For the compound `C[C@H]1CN([C@@H](C)CO)C(=O)CCCn2cc(nn2)CO[C@@H]1CN(C)S(=O)(=O)c1ccc(-n2cccn2)cc1`, the delta Cp (YB-1 minus CDIP) is -0.848.

As to `CC1OC(OC2C(OC3C(O[C@H]4CC[C@@]5(C)C(CC[C@]6(C)C5CC=C5[C@@H]7CC(C)(C)C[C@@H](O)[C@]7(C)CC[C@]56C)C4(C)C)OC(C(=O)O)C(O)C3O)OC(CO)C(O)C2O)C(O)C(O)C1O` (stereo not given in full), the delta Cp (YB-1 minus CDIP) was 0.299.

As for `C[C@@H]1CN([C@@H](C)CO)C(=O)Cc2cc(NC(=O)Cc3ccccc3)ccc2O[C@@H]1CN(C)Cc1ccc(Oc2ccccc2)cc1`, the delta Cp (YB-1 minus CDIP) is -0.162. Under `C[C@H]1CN([C@@H](C)CO)C(=O)c2cc(NC(=O)NC3CCCCC3)ccc2O[C@@H]1CN(C)S(=O)(=O)c1cccs1` stands 0.092; under `C[C@@H]1CCCCO[C@H](CN(C)C(=O)Nc2cccc3ccccc23)[C@@H](C)CN([C@H](C)CO)C(=O)c2cc(NC(=O)Nc3ccc4c(c3)OCO4)ccc2O1`, 0.427. Under `Cc1ccc(-c2cn3c4c(sc3n2)CCCC4)cc1` stands 0.773. For the compound `COc1ccc(S(=O)(=O)Nc2ccc3c(c2)C(=O)N([C@H](C)CO)C[C@@H](C)[C@@H](CN(C)CC2CCCCC2)O3)cc1`, the delta Cp (YB-1 minus CDIP) is 0.268. Regarding `C=C1C2=CC(=O)O[C@@H](c3ccoc3)[C@]2(C)CCC1[C@@]1(C)C=CC(=O)C(C)(C)[C@@H]1CC(=O)OC` (stereo not given in full), the delta Cp (YB-1 minus CDIP) is 0.366. On to `C[C@H](CO)N1C[C@H](C)[C@H](CN(C)S(=O)(=O)c2ccccc2)Oc2c(NC(=O)CCCCCC(=O)Nc3ccccc3N)cccc2C1=O`, for which the delta Cp (YB-1 minus CDIP) was 0.187. Under `COc1ccc(CN(C)C[C@H]2Oc3c(NS(=O)(=O)c4ccccc4)cccc3C(=O)N([C@H](C)CO)C[C@@H]2C)cc1` stands 0.263. The same measure for `C[C@@H]1CN([C@@H](C)CO)C(=O)c2cccc(NC(=O)CCCCCC(=O)Nc3ccccc3N)c2O[C@@H]1CN(C)CC1CCCCC1`: -0.278; for `C[C@H](CO)N1C[C@H](C)[C@H](CN(C)S(C)(=O)=O)Oc2ncc(C#CCN(C)C)cc2C1=O`: 0.217.

Turning to `COc1ccc(NC(=O)N(C)C[C@@H]2Oc3ccc(NS(=O)(=O)c4ccc(OC)cc4)cc3CC(=O)N([C@H](C)CO)C[C@H]2C)cc1`, the delta Cp (YB-1 minus CDIP) was -0.353.

For the compound `Cc1ccc(CN(C)C[C@@H]2OCc3cnnn3CCCC(=O)N([C@@H](C)CO)C[C@H]2C)cc1`, the delta Cp (YB-1 minus CDIP) is -0.0292.

Turning to `COc1ccc(NC(=O)N(C)C[C@H]2Oc3ccc(NC(=O)Nc4ccc5c(c4)OCO5)cc3C(=O)N([C@H](C)CO)C[C@H]2C)cc1`, the delta Cp (YB-1 minus CDIP) is 0.191. The same measure for `Cc1onc(-c2c(Cl)cccc2Cl)c1C(=O)N=S(C)(C)=O`: -0.447; for `COc1ccc(CN(C)C[C@H]2Oc3c(NC(=O)C4CC4)cccc3C(=O)N([C@@H](C)CO)C[C@H]2C)cc1`: -0.0719; for `C[C@@H]1CN([C@@H](C)CO)C(=O)Cc2cc(NC(=O)Nc3ccccc3)ccc2O[C@@H]1CN(C)S(=O)(=O)c1ccc(F)cc1`: -0.00869. Under `Cc1noc(C)c1S(=O)(=O)N(C)C[C@H]1OCCCC[C@@H](C)Oc2ccc(NC(=O)C3CCCCC3)cc2C(=O)N([C@H](C)CO)C[C@@H]1C` stands 0.386; under `C=CC(C)(O)CCC1(C)C2=C(C(OC(C)=O)C(OC(C)=O)C1C)C(C)(C)CCC2` (stereo not given), -0.399.

Take `C[C@H](CO)N1C[C@H](C)[C@@H](CN(C)Cc2ccc3c(c2)OCO3)OCc2cnnn2CCCC1=O`: the delta Cp (YB-1 minus CDIP) is -0.135. Under `Cc1ccc(/C=N/NC(=O)CCCCCCC(=O)O)o1` stands -0.127; under `C[C@@H]1CN([C@@H](C)CO)C(=O)CCCn2cc(nn2)CO[C@@H]1CN(C)C(=O)C1CCCCC1`, -0.464. As to `O=C(O)CCCCCCC(=O)N/N=C/c1cccs1`, the delta Cp (YB-1 minus CDIP) is -0.0775. `C=CCN1C(=O)[C@]2(O[C@H](CCn3cc(CCO)nn3)[C@@H]([Si](C)(C)c3ccc(OC)cc3)[C@@H]2C)c2cc(N3CCOC3=O)ccc21`: the delta Cp (YB-1 minus CDIP) is -0.00312. The same measure for `C[C@H]1CN([C@@H](C)CO)C(=O)c2cccc(NC(=O)Nc3ccc(F)cc3)c2O[C@@H]1CN(C)C(=O)Nc1ccc2c(c1)OCO2`: 1.42; for `COC(=O)[C@@]1(CCS(=O)(=O)c2ccccc2)N=C(c2ccc(OCCCO)cc2)O[C@H]1c1ccccc1N=[N+]=[N-]`: -0.253; for `C[C@@H]1CN([C@@H](C)CO)C(=O)c2cc(NC(=O)Cc3ccccc3)ccc2O[C@@H]1CN(C)S(=O)(=O)c1ccccc1`: 0.109. Under `C[C@@H]1CN([C@@H](C)CO)C(=O)CCCn2cc(nn2)CO[C@H]1CN(C)Cc1ccc(C(=O)O)cc1` stands 0.212. The same measure for `CCc1c(C)n([O-])c2c([n+]1=O)CCCCC2`: 6.44 (active).

Turning to `C[C@H](CO)N1C[C@H](C)[C@H](CN(C)C(=O)NC2CCCCC2)Oc2c(NC(=O)c3nc4ccccc4s3)cccc2C1=O`, the delta Cp (YB-1 minus CDIP) was 0.116.

For `C[C@@H]1CN([C@@H](C)CO)C(=O)c2cc(N(C)C)ccc2O[C@H]1CN(C)Cc1ccc(C(F)(F)F)cc1`, the delta Cp (YB-1 minus CDIP) is -0.101. With `COCCOC(=O)N1C(=O)[C@@]2(c3cc(C#CCC(C(=O)OC)C(=O)OC)ccc31)[C@H](c1ccc(OCCO)cc1)N1[C@H](c3ccccc3)[C@H](c3ccccc3)OC(=O)[C@H]1[C@@H]2C(N)=O`, the delta Cp (YB-1 minus CDIP) was -0.585. The same measure for `CCOC(=O)c1cnn2c(C(F)(F)F)cc(C)nc12`: -0.121.
